Assay results published in PubChem BioAssay AID489008 (National Center for Advancing Translational Sciences (NCATS), 2010).
Records with an inconclusive call do not appear. Activity calls are given as the source filed them. The call rests on the fitted dose curve; in most records, active means well fitted inhibition curve with a large enough effect; inconclusive means small, poorly fitted or top-dose-only effect; inactive means flat fitted curve, though single readings scatter.

Target: Ferritin light chain (Equus caballus) (UniProt P02791)
Experiment: Confirmation Assay for Identification of Novel General Anesthetics; further: nearly all actives have a fitted effect of over 40% in size
Conditions: apoferritin 1-aminoanthracene fluorescence displacement
Summary of the method: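 Competitive displacement of profluorescent 1-aminoanthracene from 10 uM horse-spleen apoferritin in 50% saturated 1-AMA/PBS; 10 min RT, fluorescence Ex 380/Em 535. Normalized to free 1-AMA and complex; four-parameter Hill fit.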
Potency means the concentration at half of the fitted maximal effect.

Sequence of Ferritin light chain (Equus caballus) (P02791 2-175 limits assumed): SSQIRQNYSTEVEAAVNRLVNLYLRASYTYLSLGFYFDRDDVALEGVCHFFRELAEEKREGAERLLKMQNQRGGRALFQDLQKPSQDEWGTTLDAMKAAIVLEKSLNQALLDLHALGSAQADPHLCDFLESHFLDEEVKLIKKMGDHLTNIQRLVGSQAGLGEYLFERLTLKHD

Potency, active:
O=C(COC(=O)/C=C/c1ccccc1Cl)NC1CCCCCC1 6.31 µM
Cc1cc(OC(C)C)c2c(-c3ccccc3)cc(=O)oc2c1 35.5 µM
Cc1cccc(N(C(=O)Nc2ccccc2)C2=NCC(C)S2)c1 (stereo not given) 25.1 µM
Cc1cc(S(=O)(=O)NCCc2ccccc2)c(C)s1 15.8 µM
O=C(COC(=O)CCc1ccccc1)NC12CC3CC(CC(C3)C1)C2 8.91 µM
O=C(CC1SCCNC1=O)Nc1ccc(Cl)c(Cl)c1 (stereo not given) 20 µM
CSC(=O)NC12CC3CC(CC(C)(C3)C1)C2 5.62 µM
COc1cccc(CNc2ccc(F)c(Cl)c2)c1 7.94 µM
O=C(Oc1cccc(O)c1)C1CCCCC1 11.2 µM
O=C(Nc1ccc(Br)cc1)N1CCCCCCC1 6.31 µM
CCN1C(=O)N(c2ccc(Cl)cc2)C(C)=CC1(C)C 35.5 µM
Nc1ccc(CSc2ccc(Cl)cc2)cc1 15.8 µM
CC1(C)CC(=O)c2c(Cc3ccccc3)noc2C1 14.1 µM
O=C(Nc1cccc(Cl)c1)N1CCc2ccccc2C1 11.2 µM
O=C(CNC(=O)c1ccco1)OCC(=O)c1ccc2c(c1)CCCC2 31.6 µM
CC(C)CCOc1ccc(C2N=C(N)Nc3nc4ccccc4n32)cc1 (stereo not given) 12.6 µM
CC(C)(C)c1ccc(OCCC(=O)NC2=NCCS2)cc1 20 µM
Cc1cccc(OCCC(=O)OCC(=O)N2CCc3ccccc32)c1 10 µM
CCCCSC(=O)Nc1ccccc1 7.08 µM
O=C(COc1ccccc1)N1CCCCCCC1 12.6 µM
